Test results as given in the supplement of paper PMC8728848.
Many of the other results were omitted from the sample, so the strongest signals are more common in it than they were.

What was measured:
Assay in all cases: glycan array binding signal (z-score within array); higher = stronger binding
Conditions in all cases: glycan notation: IUPAC condensed, linker removed
[1] = target: Gal(b1-4)GlcNAc(b1-3)Gal(b1-4)GlcNAc(b1-2)[Gal(b1-4)GlcNAc(b1-3)Gal(b1-4)GlcNAc(b1-6)]Man(a1-6)[Gal(b1-4)GlcNAc(b1-3)Gal(b1-4)GlcNAc(b1-2)Man(a1-3)]Man(b1-4)GlcNAc(b1-4)[Fuc(a1-6)]GlcNAc
Method in brief: (§1)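 Glycan array binding is given as a within-array Z-score, which can be read as non-binding when negative. The arrays, 3228 of them, came from the Consortium for Functional Glycomics database and were retained only where the protein sequence was available. Z-scores were averaged across arrays of the same protein sequence at different concentrations or buffers and across linkers.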

[2] = target: Gal(b1-4)GlcNAc(b1-3)Gal(b1-4)GlcNAc(b1-3)Gal(b1-4)GlcNAc(b1-3)Gal(b1-4)GlcNAc(b1-2)Man(a1-3)[Gal(b1-4)GlcNAc(b1-3)Gal(b1-4)GlcNAc(b1-3)Gal(b1-4)GlcNAc(b1-3)Gal(b1-4)GlcNAc(b1-2)Man(a1-6)]Man(b1-4)GlcNAc(b1-4)[Fuc(a1-6)]GlcNAc
Method in brief: as §1

[3] = target: Gal(b1-4)GlcNAc(b1-3)Gal(b1-4)GlcNAc(b1-3)Gal(b1-4)GlcNAc(b1-3)Gal(b1-4)GlcNAc(b1-3)Gal(b1-4)GlcNAc(b1-2)Man(a1-3)[Gal(b1-4)GlcNAc(b1-3)Gal(b1-4)GlcNAc(b1-3)Gal(b1-4)GlcNAc(b1-3)Gal(b1-4)GlcNAc(b1-3)Gal(b1-4)GlcNAc(b1-2)Man(a1-6)]Man(b1-4)GlcNAc(b1-4)GlcNAc
Method in brief: as §1

[4] = target: Gal(b1-4)GlcNAc(b1-3)Gal(b1-4)GlcNAc(b1-3)Gal(b1-4)GlcNAc(b1-3)Gal(b1-4)GlcNAc(b1-3)Gal(b1-4)GlcNAc(b1-3)Gal(b1-4)GlcNAc(b1-2)Man(a1-3)[Gal(b1-4)GlcNAc(b1-3)Gal(b1-4)GlcNAc(b1-3)Gal(b1-4)GlcNAc(b1-3)Gal(b1-4)GlcNAc(b1-3)Gal(b1-4)GlcNAc(b1-3)Gal(b1-4)GlcNAc(b1-2)Man(a1-6)]Man(b1-4)GlcNAc(b1-4)GlcNAc
Method in brief: as §1

[5] = target: Gal3S(b1-4)Glc6S
Method in brief: as §1

[6] = target: Gal4S6S(b1-4)GlcNAc
Method in brief: as §1

[7] = target: Gal6S(b1-4)Glc6S
Method in brief: as §1

[8] = target: Gal6S(b1-4)GlcNAc6S
Method in brief: as §1

[9] = target: GalNAc(b1-3)Gal(a1-6)Gal(b1-4)Glc
Method in brief: as §1

[10] = target: GalNAc(b1-4)GlcNAc(b1-2)Man
Method in brief: as §1

[11] = target: GalNAc(b1-4)GlcNAc(b1-2)Man(a1-3)[GalNAc(b1-4)GlcNAc(b1-2)Man(a1-6)]Man(b1-4)GlcNAc(b1-4)GlcNAc
Method in brief: as §1

[12] = target: GlcNAc(a1-4)Gal(b1-4)GlcNAc(b1-3)Gal(b1-4)Glc
Method in brief: as §1

[13] = target: GlcNAc(b1-3)Gal(b1-4)GlcNAc(b1-3)Gal(b1-4)GlcNAc(b1-3)Gal(b1-4)GlcNAc(b1-3)Gal(b1-4)GlcNAc(b1-2)Man(a1-3)[GlcNAc(b1-3)Gal(b1-4)GlcNAc(b1-3)Gal(b1-4)GlcNAc(b1-3)Gal(b1-4)GlcNAc(b1-3)Gal(b1-4)GlcNAc(b1-2)Man(a1-6)]Man(b1-4)GlcNAc(b1-4)[Fuc(a1-6)]GlcNAc
Method in brief: as §1

[14] = target: GlcNAc(b1-3)Man
Method in brief: as §1

[15] = target: Man(a1-2)Man(a1-3)[Man(a1-2)Man(a1-6)]Man
Method in brief: as §1

[16] = target: Man(a1-2)Man(a1-6)[Man(a1-3)]Man(a1-6)[Man(a1-2)Man(a1-2)Man(a1-3)]Man(b1-4)GlcNAc(b1-4)GlcNAc
Method in brief: as §1

[17] = target: Neu5Ac(a2-3)Gal(b1-3)GlcNAc
Method in brief: as §1

[18] = target: Neu5Ac(a2-3)Gal(b1-4)GlcNAc(b1-2)Man(a1-3)[Neu5Ac(a2-3)Gal(b1-4)GlcNAc(b1-2)Man(a1-6)]Man(b1-4)GlcNAc(b1-4)[Fuc(a1-6)]GlcNAc
Method in brief: as §1

[19] = target: Neu5Ac(a2-3)Gal(b1-4)GlcNAc(b1-2)[Neu5Ac(a2-3)Gal(b1-4)GlcNAc(b1-6)]Man(a1-6)[Neu5Ac(a2-3)Gal(b1-4)GlcNAc(b1-2)Man(a1-3)][GlcNAc(b1-4)]Man(b1-4)GlcNAc(b1-4)GlcNAc
Method in brief: as §1

[20] = target: Neu5Ac(a2-3)Gal(b1-4)GlcNAc(b1-3)Gal(b1-4)GlcNAc
Method in brief: as §1

[21] = target: Neu5Ac(a2-3)Gal(b1-4)GlcNAc(b1-3)Gal(b1-4)GlcNAc(b1-2)Man(a1-3)[Neu5Ac(a2-3)Gal(b1-4)GlcNAc(b1-3)Gal(b1-4)GlcNAc(b1-2)Man(a1-6)]Man(b1-4)GlcNAc(b1-4)GlcNAc
Method in brief: as §1

[22] = target: Neu5Ac(a2-3)Gal(b1-4)GlcNAc(b1-3)Gal(b1-4)GlcNAc(b1-3)GalNAc
Method in brief: as §1

[23] = target: Neu5Ac(a2-3)Gal(b1-4)GlcNAc(b1-3)Gal(b1-4)GlcNAc(b1-3)[Neu5Ac(a2-3)Gal(b1-4)GlcNAc(b1-3)Gal(b1-4)GlcNAc(b1-6)]GalNAc
Method in brief: as §1

[24] = target: Neu5Ac(a2-3)Gal(b1-4)GlcNAc(b1-6)[Gal(b1-3)]GalNAc
Method in brief: as §1

[25] = target: Neu5Ac(a2-3)Gal(b1-4)[Fuc(a1-3)]GlcNAc(b1-3)Gal(b1-4)[Fuc(a1-3)]GlcNAc(b1-3)Gal(b1-4)[Fuc(a1-3)]GlcNAc
Method in brief: as §1

[26] = target: Neu5Ac(a2-3)Gal(b1-4)[Fuc(a1-3)]GlcNAc(b1-3)GalNAc
Method in brief: as §1

[27] = target: Neu5Ac(a2-3)GalNAc
Method in brief: as §1

[28] = target: Neu5Ac(a2-3)[GalNAc(b1-4)]Gal(b1-4)Glc
Method in brief: as §1

[29] = target: Neu5Ac(a2-6)Gal(b1-4)GlcNAc(b1-3)GalNAc
Method in brief: as §1

[30] = target: Neu5Ac(a2-6)GalNAc(b1-4)GlcNAc
Method in brief: as §1

[31] = target: Neu5Ac(a2-6)GlcNAc(b1-4)GlcNAc
Method in brief: as §1

[32] = target: Neu5Ac(a2-8)Neu5Ac(a2-8)Neu5Ac
Method in brief: as §1

[33] = target: Neu5Ac(a2-8)Neu5Gc(a2-3)Gal(b1-4)GlcNAc
Method in brief: as §1

[34] = target: Neu5Gc(a2-3)Gal(b1-3)GlcNAc
Method in brief: as §1

B1: PX14379A-bvu-539-28-539 (Bacteroides vulgatus) (protein)
chain: EPYSEIIEEDYVPTEADEIALLATTYSQLRFVMDWYGLFDLQEESGDVIVTPTRPNGWDDGGTYKQMHKHTWDNQQGQPQSIWDYCYKGIANANKILKRADEGFFTEESKPKVVAEVKGVRALWYSILCDTHGNIPIQTSFSEEVPVQSTRKQVFDFIINELKEVMPNLPTEVNKSTYGRLTQWGAKCLMARMYLNAGVYTGTPMWNECLEQCNDIINSGLFSLETNYTDIFKTENSGCVETIFAIPYDEVYNEGDNNGPVFGAHMKFLSSNSRKVFNMQTTPWGGSAANPQFINSYDPDDMRLKYTWLQGDQYSPDGVLITTFPNKLPSIYKTDTDDGYRVGKYEIKVGAKSLLSNDFPYFRYTEVLLMKAECLLRLGQNETEAAHIVSQIRERAFRESAHPEKATVDAAWLKGDTHINYGTLDEKGQIDDAGNTEVVELGGLYDEWGWEFAAEARRRTDMIRFGTYQKKSWFNHTPTANDLNGNSILFPIHLDHLNTNPNLQQNPGYAGK
- glycan array binding signal (z-score) [1]: 7.27
- glycan array binding signal (z-score) [2]: 0.984
- glycan array binding signal (z-score) [3]: 9.41
- glycan array binding signal (z-score) [4]: 0.819
- glycan array binding signal (z-score) [5]: -0.224
- glycan array binding signal (z-score) [6]: -0.533
- glycan array binding signal (z-score) [7]: -0.28
- glycan array binding signal (z-score) [8]: -0.175
- glycan array binding signal (z-score) [9]: 2.98
- glycan array binding signal (z-score) [10]: -0.549
- glycan array binding signal (z-score) [11]: -0.102
- glycan array binding signal (z-score) [12]: -0.444
- glycan array binding signal (z-score) [13]: 3.83
- glycan array binding signal (z-score) [14]: -0.278
- glycan array binding signal (z-score) [15]: -0.377
- glycan array binding signal (z-score) [16]: -0.361
- glycan array binding signal (z-score) [17]: -0.439
- glycan array binding signal (z-score) [18]: -0.571
- glycan array binding signal (z-score) [19]: -0.378
- glycan array binding signal (z-score) [20]: -0.185
- glycan array binding signal (z-score) [21]: 0.342
- glycan array binding signal (z-score) [22]: -0.138
- glycan array binding signal (z-score) [23]: -0.132
- glycan array binding signal (z-score) [24]: -0.388
- glycan array binding signal (z-score) [25]: -0.35
- glycan array binding signal (z-score) [26]: 5.8
- glycan array binding signal (z-score) [27]: -0.249
- glycan array binding signal (z-score) [28]: -0.297
- glycan array binding signal (z-score) [29]: -0.204
- glycan array binding signal (z-score) [30]: -0.211
- glycan array binding signal (z-score) [31]: -0.56
- glycan array binding signal (z-score) [32]: -0.382
- glycan array binding signal (z-score) [33]: 7.1
- glycan array binding signal (z-score) [34]: -0.228
